Test systems include T-47D breast; BT-549 breast; MDA-MB-435 melanoma; SW-620 colon; MCF7 breast; HCT-116 colon; HCC-2998 colon; KM12 colon; MDA-MB-468 breast.
Common to all, as to test: NCI-60 one-dose screen, 48 h (100 = growth as untreated, 0 = no growth, -100 = all killed)
Conditions in all cases: 10 µM unless noted

The panel holds about 83,000 compounds, 20% with a hit somewhere; the sample as a whole holds those more often.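 Negative percent growth values reflect cell death: -40 means 40% of the cells present at the start died, and -100 means all died.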 Values without a mark were called inactive. The source made the active and inactive calls. How the source made its calls: active means growth percent below 10; inactive means the rest.

On to `CCN(C(=O)CN1C(=O)/C(=C/c2ccco2)SC1=S)C1CCS(=O)(=O)C1` (stereo unspecified), for which the growth with T-47D breast is 78.1%; in the test on BT-549 breast, 97%; in the test with MDA-MB-435 melanoma, 92.2%; in the test on SW-620 colon it was 102%; in the test on MCF7 breast, 91.8%; in the test on HCT-116 colon, 98.2%. In addition, the growth with HCC-2998 colon is 106%; in the test on KM12 colon, 103%; in the test on MDA-MB-468 breast it was 61%.

For `CCOC(=O)/C(F)=C/C1CC1C1CCN(C(=O)OC(C)(C)C)CC1` (stereo unspecified), the growth is 74.6% with T-47D breast; 125% with BT-549 breast; 105% in the test on MDA-MB-435 melanoma; 101% in the test on SW-620 colon; 83.9% in the test with MCF7 breast; 99.1% in the test on HCT-116 colon. For the same compound, the growth is 111% in the test on HCC-2998 colon, 102% in the test on KM12 colon and 94.8% in the test on MDA-MB-468 breast.

With `O=C(c1cc2cc(OCCCN3CCC3)ccc2[nH]1)N1C[C@@H](CCl)c2c1cc(OCc1ccccc1)c1ccccc21`, the growth with T-47D breast was -11.6% (active); in the test on BT-549 breast, -48% (active); in the test on MDA-MB-435 melanoma it was -78.8% (active); in the test on SW-620 colon, 0.696% (active); in the test with MCF7 breast, -9.07% (active); in the test with HCT-116 colon, -80.6% (active). For the same compound, the growth with HCC-2998 colon was -77.1% (active); with KM12 colon it was -5.46% (active); with MDA-MB-468 breast, -76.3% (active).

For `S=C(Nc1ccccc1)Nc1ccc(OCc2nc3ccc(Cl)cc3[nH]2)cc1`, the growth with T-47D breast was 51.5%; with BT-549 breast, 78.8%; with MDA-MB-435 melanoma it was 75.2%; in the test on SW-620 colon, 73%; in the test on MCF7 breast, 24.8%; in the test on HCT-116 colon it was 77.5%. For the same compound, the values for the growth in the test with HCC-2998 colon, in the test on KM12 colon and in the test with MDA-MB-468 breast were 104%, 74.7% and 12.1%, respectively.

As for `O=c1[nH]c2ccccc2cc1CSc1ccccc1Nc1nccc(-c2ccc3c(c2)OCO3)n1`, the growth is 83.6% with T-47D breast; 67.6% with BT-549 breast; 98.8% in the test with MDA-MB-435 melanoma; 93.2% in the test with SW-620 colon; 69.2% with MCF7 breast; 93.2% with HCT-116 colon. The growth is 116% in the test on HCC-2998 colon, 99.3% with KM12 colon and 84.4% in the test with MDA-MB-468 breast.

With `N#Cc1c(NC(=O)N2CCOCC2)n(-c2ccc(OC(F)(F)F)cc2)c2cc(F)ccc12`, the growth in the test on T-47D breast is 77.4%; in the test on BT-549 breast it was 139%; in the test on MDA-MB-435 melanoma, 92.4%; in the test with SW-620 colon, 110%; in the test on MCF7 breast, 89%; in the test on HCT-116 colon it was 80.5%. Also, the growth with HCC-2998 colon was 110%; with KM12 colon it was 92.5%; in the test with MDA-MB-468 breast, 89.1%.

In the case of `COc1ccc(-c2nc3ccccc3n2CC(=O)N=Nc2c(O)[nH]c3ccc(OC)cc23)cc1`, the growth was -72.5% (active) in the test on T-47D breast; 20.5% in the test with BT-549 breast; 26.3% with MDA-MB-435 melanoma; 48.6% in the test with SW-620 colon; 58.1% in the test with MCF7 breast; 1.32% (active) with HCT-116 colon. For the same compound, the growth in the test on HCC-2998 colon is 114%; in the test with KM12 colon, 85%; with MDA-MB-468 breast it was 52.4%.

As for `CN(CCSSCCN1CCOCC1)C(=O)Oc1cc2c(c3ccccc13)[C@H](CCl)CN2C(=O)c1cc2cc(OCCCN3CCC3)ccc2[nH]1`, the growth is -41.9% (active) in the test on T-47D breast; -52.5% (active) in the test on BT-549 breast; -36.5% (active) with MDA-MB-435 melanoma; -8.71% (active) in the test with SW-620 colon; -60.8% (active) with MCF7 breast; -49.1% (active) in the test with HCT-116 colon. Further, the growth was -64.7% (active) with HCC-2998 colon, -23.5% (active) in the test with KM12 colon and -80% (active) in the test with MDA-MB-468 breast.

For the compound `CN(C)CCCNC(=S)Nc1ccc(/C=C/c2ccc(Cl)cc2)cc1`, the growth in the test on T-47D breast is -48.7% (active); with BT-549 breast, -69.2% (active); in the test with MDA-MB-435 melanoma, -90.6% (active); in the test with SW-620 colon, -41.7% (active); with MCF7 breast, -46.2% (active); with HCT-116 colon it was -11.1% (active). Further, the growth in the test on HCC-2998 colon was -84.2% (active); in the test with KM12 colon, -36.8% (active); in the test on MDA-MB-468 breast, -88.7% (active).

As to `CCCCN1C(=O)/C(=C\C(=O)c2cc3ccccc3oc2=O)c2ccccc21`, the growth in the test with T-47D breast is 23.6%; in the test on BT-549 breast, 48%; in the test with MDA-MB-435 melanoma it was 84.2%; in the test with SW-620 colon, -47.6% (active); with MCF7 breast, 41%; in the test with HCT-116 colon it was 51.3%. Further, the growth with HCC-2998 colon was 93.9%; in the test on KM12 colon, 85%; with MDA-MB-468 breast it was 18.1%.

As for `O=C(NN1C(=O)/C(=C/C=C/c2ccc([N+](=O)[O-])o2)SC1=S)c1ccc([N+](=O)[O-])cc1`, the growth in the test on T-47D breast is -60.9% (active); in the test on BT-549 breast it was -93.2% (active); with MDA-MB-435 melanoma it was -86.9% (active); with SW-620 colon, -77.7% (active); in the test with MCF7 breast, -61.4% (active); in the test with HCT-116 colon it was -76.3% (active). In addition, the values for the growth in the test on HCC-2998 colon, in the test on KM12 colon and in the test on MDA-MB-468 breast were -94.8% (active), -94.9% (active) and -79.3% (active), respectively.

Consider `COc1ccc(NC(=O)Cn2c(/C=C/c3cccc(Br)c3)nc3ccccc3c2=O)cc1`, for which the growth in the test with T-47D breast is -16.6% (active); with BT-549 breast it was 56.1%; with MDA-MB-435 melanoma, 67%; in the test on SW-620 colon, 32.2%; in the test on MCF7 breast, 34.2%; in the test with HCT-116 colon it was 26.2%. Further, the growth is 84.5% in the test with HCC-2998 colon, 87.7% in the test with KM12 colon and 77.6% with MDA-MB-468 breast.

For `COC(=O)c1ccc(-c2c(-c3ccccc3)c(F)c3oc(C(=O)OC)c(N)c3c2-c2ccccc2)cc1`, the growth with T-47D breast was 64.5%; in the test on BT-549 breast, 95.7%; in the test on MDA-MB-435 melanoma, 101%; with SW-620 colon, 87.1%; with MCF7 breast, 75.6%; in the test on HCT-116 colon, 84.3%. In addition, the growth in the test with HCC-2998 colon is 98.4%; with KM12 colon, 95.6%; with MDA-MB-468 breast, 84%.

For `COc1cc(C2CC(c3cc(OC)c(OC)c(OC)c3)=Nc3c(N)nc(N)nc3N2)ccc1Oc1nc(Nc2ccc(F)cc2)nc(N(C)C)n1` (stereo unspecified), the growth in the test with T-47D breast was 65.8%; in the test with BT-549 breast it was 74.7%; with MDA-MB-435 melanoma, 66.4%; in the test on SW-620 colon, 50.7%; in the test with MCF7 breast it was 23.4%; with HCT-116 colon, 22.9%. Besides, the growth in the test on HCC-2998 colon was 36.8%; in the test on KM12 colon, 42.9%; in the test on MDA-MB-468 breast, -22.6% (active).

Values taken from PubChem BioAssay (NCI).
